Among all 190,000 compounds or so, about 930 (0.49%) were called active. The list shows a part of the results. Entries with a potency or affinity are not part of this list. A number with no mark means an inactive call.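 How the source made its calls: active means z-score of insulin promoter reporter brightness in nuclei below -3 at 5 µM, with at least 500 cells counted; inconclusive means wells with under 500 cells, flagged as toxic or sparse; inactive means the rest.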

A short description of the assay: decrease of insulin promoter-GFP reporter – imaging, high-content screening, mouse beta cells (AID 1628). The note with it: MIN6 insulin promoter GFP reporter, at 5 µM, hits give low values.
Take `Cc1cc(C)c2[nH]c(=O)c(CN(Cc3ccc4c(c3)OCO4)Cc3nnnn3C3CCCC3)cc2c1`: the z-score was -3.04 (active).

Take `N#C/C(=C\c1ccc(N2CCCCC2)o1)C(N)=O`: the z-score is 7.37.

For `CCC(=O)N1CCN(c2ccccc2NC(=O)COc2cc(C)ccc2C(C)C)CC1`, the z-score was -3.26 (active).

On to `CCCc1cc(=O)[nH]c(SCC(=O)NCCCC(=O)OCC)n1`, for which the z-score is 3.15.

As for `Fc1ccc(NC(=S)NNc2ncc(C(F)(F)F)cc2Cl)c(F)c1`, the z-score is -3.64 (active).

`CNC(=O)c1ccc(-c2sc3nc(N4CCOCC4)c4c(c3c2N)CC(C)(C)OC4)o1`: the z-score is 3.23.

In the case of `CCCCC1=CC2=C(c3ccco3)C(=O)C(C)(OC(=O)c3ccc(OC)cc3)C(=O)C2=CN1CC(C)C` (stereo unspecified), the z-score was 4.34.

As to `COc1cc(NC(=O)Cn2cnc3sc(C)c(S(=O)(=O)N4CCN(C)CC4)c3c2=O)cc(OC)c1OC`, the z-score is 1.41.

As for `CC(C)c1nc2oc3c(N4CCN(C)CC4)ncnc3c2c2c1CCC2`, the z-score was -3.12 (active).

With `O=C(O)c1ccc(N2C(=O)Nc3ccccc3N2O)cc1`, the z-score is 2.34.

In the case of `Cn1ccc(=S)c2ccccc21`, the z-score was 3.38.

`CC(C)(C)c1nc2ccccc2c2nnc(SCC(=O)NCc3ccco3)n12`: the z-score was 1.35.

With `COC(=O)C1=C(N)n2c(s/c(=C\c3cccnc3)c2=O)=C(C(=O)OC)C1c1cccnc1` (stereo unspecified), the z-score is 3.21.

Regarding `CCOCCCNc1nc2c(C)cccn2c(=O)c1/C=C1\SC(=S)N(CC(C)C)C1=O`, the z-score was 4.38.

Regarding `COc1ccc(-c2csc(N(CCCN(C)C)C(=O)c3cccs3)n2)cc1`, the z-score was -4.21 (active).

With `O=c1c2ccccc2nc(-c2ccco2)n1/N=C/c1ccco1`, the z-score was 2.3.

Turning to `O=[N+]([O-])c1ccc(N/N=C/c2cn(Cc3ccc(F)cc3)c3ccccc23)nc1`, the z-score is 4.69.

As to `COc1ccc(N2C(=O)CCC(C(=O)NCCCN3CCC(C)CC3)C2c2ccc(OC)c(OC)c2)cc1` (stereo unspecified), the z-score was 4.36.

With `CC(C)Cn1c(N)c(C(=O)COC(=O)c2ccc3c(c2)OCCO3)c(=O)n(C)c1=O`, the z-score is -4.98 (active).

Consider `CCCCn1c(=O)[nH]c2nc3cc(N)ccc3nc2c1=O`, for which the z-score is 4.83.

Turning to `CCN(CC)c1ccc2cc(-c3nnc(-c4ccccc4)o3)c(=O)oc2c1`, the z-score was 15.1.

`COc1ccc(N2CCN(C(=O)C3CCC(Cn4c(=S)[nH]c5ccccc5c4=O)CC3)CC2)cc1` (stereo unspecified): the z-score was -3.35 (active).

In the case of `Cc1nn(Cc2ccccc2Cl)c2sc(C(=O)NCCCn3ccnc3)cc12`, the z-score was -4.53 (active).

Consider `Nc1c(C(=O)Nc2nc3ccccc3s2)sc2nc(-c3cccs3)ccc12`, for which the z-score was 5.64.

For `Cc1n[nH]c(C)c1S(=O)(=O)N1CCCC(C(=O)N2CCN(c3ccc(Cl)cc3)CC2)C1` (stereo unspecified), the z-score was -3.2 (active).

Consider `COc1cc(/C=N/N=C(\N)c2nonc2N)cc(OC)c1OC`, for which the z-score is 3.59.

With `CCCn1c(CN2CCN(c3cccc(Cl)c3)CC2)nc2c1c(=O)n(C)c(=O)n2C`, the z-score is -6.4 (active).

Consider `O=C(O)c1cc(-c2ccncc2)nc2ccc(F)cc12`, for which the z-score was 3.

As to `N#CC(C#N)=C1C=C2C=C(N3CCCCC3)CCC2CC1` (stereo unspecified), the z-score is 18.2.

Take `O=C(NC1CCCC1)c1c[nH]c2ccc(F)cc2c1=O`: the z-score is -3.28 (active).

In the case of `Cc1nc2ccc(S(=O)(=O)NC(C(=O)N3CCC(C)CC3)C(C)C)cc2s1` (stereo unspecified), the z-score is -4.34 (active).

As to `CCc1cccc2cc3c(N)c(C(=O)Nc4ccc(S(=O)(=O)N5CCCC5)cc4)sc3nc12`, the z-score is 8.59.

Turning to `CCc1c(C)nc2ncnn2c1N1CCC(C(=O)Nc2ccc(C)cc2)CC1`, the z-score was -5.25 (active).

Take `Cc1cc(C)cc(N(CC(=O)Nc2cccc(C)n2)S(=O)(=O)c2c(C)noc2C)c1`: the z-score is 2.42.

Turning to `CN(C)c1ccc(/C=C2\CCC/C(=C\c3ccccc3)C2=O)cc1`, the z-score is 3.4.

With `Cc1ccc([N+](=O)[O-])cc1NC(=O)c1cccs1`, the z-score is 3.18.

With `CCCOC(=O)C1=C(C)NC2=C(C(=O)CCC2)C1c1cccc(OC)c1OC` (stereo unspecified), the z-score is -0.62.

On to `CCN(CC)c1ccc2cc(-c3nc(-c4ccc(OC)cc4)cs3)c(=O)oc2c1`, for which the z-score is 17.

In the case of `COc1ccc(-c2csc(N(CCCN3CCOCC3)C(=O)c3ccco3)n2)cc1`, the z-score was -4.01 (active).

Regarding `COc1ccc(C(=O)CSc2nnc(Cn3cnc4ccccc43)o2)cc1`, the z-score is -3.47 (active).

In the case of `O=C(CSc1ccc2nnc(CCNC(=O)c3ccccc3)n2n1)Nc1ccccc1`, the z-score is 2.32.

`CC1Cc2ccccc2N1S(=O)(=O)c1cccs1` (stereo unspecified): the z-score is -6.66 (active).

As for `CS(=O)(=O)N1CCc2cc(-c3csc(NC(=O)Cc4cccs4)n3)ccc21`, the z-score is -3.24 (active).

For `Cc1c(Cl)cccc1NC(=O)CN1CCN(CCN=CC2=C(O)CC(c3ccccc3)CC2=O)CC1` (stereo unspecified), the z-score was 2.18.

For `CN1CCN(CC(=O)Nc2sc3c(c2C#N)CCC(C(C)(C)C)C3)CC1` (stereo unspecified), the z-score is -3.27 (active).

As for `CN(/C(=N\S(=O)(=O)c1ccccc1)c1ccccc1)c1ccc(O)cc1`, the z-score was 1.42.

As to `COc1ccc(CN2C(=O)/C(=C/c3ccc(-c4ccc(Cl)c(C(=O)O)c4)o3)SC2=S)cc1`, the z-score was 5.56.

Turning to `CCSc1nc2c(c(=O)[nH]c(=O)n2C)n1C`, the z-score was -1.45.

`CCOc1ccc(NC2=NCC(=O)N2Cc2cccs2)cc1`: the z-score was 4.8.

In the case of `Nc1c(C(=O)c2ccc(Cl)cc2)sc2nsc(SCCN3CCOCC3)c12`, the z-score was 4.91.

As for `CCOc1cc(N(CC)CC)ccc1/C=C(/C#N)c1nc2ccccc2[nH]1`, the z-score is 8.11.

For the molecule `CCN(CC)C(=O)c1sc2nc(-c3cccs3)cc(-c3cccs3)c2c1N`, the z-score is 4.15.

Consider `COc1ccc(NC(=O)c2sc3nc(-c4cccnc4)ccc3c2N)cc1`, for which the z-score is 6.04.

Turning to `Clc1ccc(CSc2nnc(/C=C/c3ccccc3)o2)cc1`, the z-score is -4.41 (active).

Regarding `COCCn1cc(C(=O)NCc2ccco2)c2c3ccccc3n(C)c2c1=O`, the z-score was 2.09.

Consider `O=C(Nc1ccccc1)Nc1ccc(-n2ccc(C(F)(F)F)n2)cc1`, for which the z-score is -3.4 (active).

As for `O=c1ccc(NS(=O)(=O)c2ccccc2)cn1Cc1ccc(Cl)c(Cl)c1`, the z-score was 4.35.

`O=S(=O)(Cc1ccc(Cl)cc1)c1ccccc1-c1nnc(-c2ccccc2)o1`: the z-score is 13.8.

As to `COc1ccc(OC)c(/C(O)=C/C(=O)C(=O)Nc2cc(C)cc(C)c2)c1`, the z-score is -5.01 (active).

Turning to `Oc1[nH]c2c(Cl)cc(Cl)cc2c1N=NC(=S)NCC1CCCO1` (stereo unspecified), the z-score was -3.65 (active).

For the molecule `N#C/C(=C/c1ccc(-c2ccccc2)o1)c1nc(-c2cccs2)cs1`, the z-score is 14.7.

As for `O=C(O)CCCCCCCCCCCc1ccccc1`, the z-score was 0.16.

As to `CCn1c(C2CC(=O)N(Cc3ccccc3)C2)nc2ccccc21` (stereo unspecified), the z-score was -5.96 (active).

On to `CCC1COC(c2cccn2Cc2ccc(Cl)cc2)=N1` (stereo unspecified), for which the z-score is 2.5.

Consider `COc1cccc(OC)c1OCCN(C)C`, for which the z-score is 3.98.

Regarding `CCOC(=O)N1CCC(NC2CCCCCCC2)CC1`, the z-score was 0.8.

Take `COc1ccc(OCC(=O)Nc2ccccc2C(=O)N2CCOCC2)cc1`: the z-score is 1.77.

As to `COC(=O)N/N=C\c1cc2c(cc1Br)OCO2`, the z-score was 0.97.

As for `CCN(CC)c1ccc(/C=N/N2CCN(Cc3ccc(Cl)cc3)CC2)c(O)c1`, the z-score was -5.88 (active).

As to `CN(C)c1ccc(/C=C(/C#N)C(=O)NCc2ccccc2)o1`, the z-score was 16.1.

As for `COc1cc(=O)n(C)c2c(OCC3OC(C)(C)OC3(C)C)cccc12` (stereo unspecified), the z-score was -0.95.

On to `Cc1ccc(Cn2c(=N)n(CC(O)c3ccco3)c3ccccc32)cc1` (stereo unspecified), for which the z-score is -11.4 (active).

With `CCOC(=O)c1sc(NCCNc2nc(C)c(C(=O)OCC)s2)nc1C`, the z-score was -0.64.

Regarding `Nc1c(C(=O)N/N=C/c2cccnc2)oc2nc(-c3ccco3)cc(-c3ccco3)c12`, the z-score is 5.39.

For the molecule `Oc1c(/C=C/C=C/C=Nc2ccccc2)sc(=S)n1Cc1ccccc1`, the z-score was 3.27.

Take `CCOC(=O)C1CCCN(CC(=O)Nc2c(C(=O)OC)[nH]c3ccc(C)cc23)C1` (stereo unspecified): the z-score was -3.29 (active).

In the case of `CCCCN(C)CC(O)Cn1cc(/C=C/C(=O)c2cccs2)c2ccccc21` (stereo unspecified), the z-score was 4.79.

In the case of `c1ccc(CSc2ccc(-c3ccccn3)nn2)cc1`, the z-score was 4.07.

Regarding `COc1cc(OC)cc(C(=O)Nc2cccc(C(C)=O)c2)c1`, the z-score was 3.53.

Take `CN(C)c1ncc(S(=O)(=O)c2ccc(Cl)cc2)c(-c2ccccc2)n1`: the z-score is -3.06 (active).

As to `CCn1c(SCC(=O)Nc2nc3ccc(OC)cc3s2)nc2c1c(=O)n(C)c(=O)n2C`, the z-score is -3.33 (active).

As to `CCCN(CCC)S(=O)(=O)c1ccc(C(=O)OCCN2C(=O)c3cccc4c(N5CCOCC5)ccc(c34)C2=O)cc1`, the z-score was 6.18.

For the molecule `N#Cc1c2c(c(-n3cnc4ccccc43)n3c1nc1ccccc13)CCC2`, the z-score was 4.79.

Consider `COc1ccc(-n2c(SCC(N)=O)nnc2-c2cccnc2)cc1`, for which the z-score is 0.75.

Regarding `O=[N+]([O-])c1ccc(N/N=C/c2c[nH]c3ccccc23)cc1`, the z-score was 3.11.

Turning to `N#C/C(=C/c1ccc(N2CCCCCC2)o1)c1cccc(F)c1`, the z-score was 15.9.

With `CC1CC(=O)C2=C(C1)OC(N)=C(C#N)C2c1coc2ccccc2c1=O` (stereo unspecified), the z-score is 3.02.

For `O=C(COC(=O)c1cccs1)NC1CCCCC1`, the z-score is -5.3 (active).

In the case of `CCOc1cc(/C=C/C(=O)Nc2ccc(C(=O)NCCN(CC)CC)cc2)ccc1OCC(C)C`, the z-score is -4.98 (active).

On to `CN(C)c1ccc(C(=O)N/N=C/c2cc(Br)cc(Br)c2O)cc1`, for which the z-score was 4.65.

Regarding `CN1CCN(c2ccccc2NC(=O)c2ccc(N3CCCC3)c([N+](=O)[O-])c2)CC1`, the z-score was -3.01 (active).

`Cc1cccc2cc3c(N)c(C(=O)N4CCCc5ccccc54)sc3nc12`: the z-score is 6.25.

For `N#Cc1nc(N2CCOCC2)nc(N2CCOCC2)n1`, the z-score is 3.26.

As for `COC(=O)c1c(NC(=O)c2ccc(C)c(S(=O)(=O)Nc3ccccc3C)c2)sc2c1CCCC2`, the z-score was -3.01 (active).

In the case of `CCC(=O)c1cc(F)c(N2CCN(S(=O)(=O)c3ccc(C)cc3)CC2)cc1C`, the z-score is -4.01 (active).

Take `C/C(=C\c1ccccc1)CN1CCN(c2ccccc2)CC1`: the z-score was 1.49.

The values are drawn from PubChem BioAssay AID1628 (Sanford-Burnham Center for Chemical Genomics, 2009).
